# Source: PubChem BioAssay (Tox21)
# Inconclusive results are not listed. A call without a number means that no potency is given here. Unmarked numbers belong to inactive results. The source made the active and inactive calls. Unless noted, calls come from the whole dose curve.
# System: not listed separately
# Test: cAMP Responsive Elements (CRE) small molecule antagonists, cell-based qHTS assay (AID 1963591; active = well fitted inhibition curve with a large enough effect in the signal ratio in the repeat runs, not every such curve was filed as active; the % refers to the signal ratio; note: potency is the fitted concentration of half-maximal effect)
# Settings: CRE-bla HEK293T, beta-lactamase FRET ratio; series mostly up to 92.4 µM
# In short: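 Stimulation used NKH477 at a final 0.25 uM for 3 h in compound-treated CRE-bla HEK293T cells, seeded 18 h beforehand. Reporter activity was measured with LiveBLAzer B/G FRET substrate after 2 h at room temperature.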
Structure (SMILES),Potency,"activity change, negative = inhibition"
CNCc1ccc(NC(=O)c2c[nH]c3c2C(=O)CCC3)cc1,inactive,–
CC(CN)CC(C)(C)CCN (stereo not given),inactive,–
OCCCS,inactive,–
CC[C@H]1CC[C@H](NCc2cc3c(cc2OC)[C@H]2C[C@H]2C(=O)N3C)[C@H](c2ccccc2)N1,inactive,–
CCc1c(C(=O)NN2CCCCC2)nn(-c2ccc(Cl)cc2Cl)c1-c1ccc(Br)cc1,inactive,–
C=CC(=O)OCCCCCCOC(=O)C=C,inactive,–
CCCCNCCCC,inactive,–
CCC(C)(C)c1ccc(CC(C)CN2C[C@@H](C)O[C@@H](C)C2)cc1 (stereo not given in full),inactive,–
CCCCCCCCCCCCCCCCCCCl,–,-6.83% [at 8.39 µM]
Cc1cc(Nc2ccc(O)cc2)ccc1N,inactive,–
COC(=O)C1=C(C)NC(C)=C(C(=O)O[C@@H]2CCCN(Cc3ccccc3)C2)[C@@H]1c1cccc([N+](=O)[O-])c1,inactive,–
CC(O)C#CC(C)O (stereo not given),inactive,–
COC(=O)C1=C(C)NC(COC(N)=O)=C(C(=O)OC(C)C)C1c1cccc(Cl)c1Cl (stereo not given),inactive,–
c1ccc(Cc2ccccc2)cc1,inactive,–
Oc1c(I)cc(Cl)c2cccnc12,inactive,–
CCN(CC)CCNc1ccc(CO)c2sc3ccccc3c(=O)c12,26.6 µM (active),–
CCCCCC[C@@H](O)C/C=C\CCCCCCCC(=O)O,inactive,–

# Molecular target: Beta-2 adrenergic receptor (Homo sapiens) (UniProt P07550)
# Test: Adrenergic beta2 receptor (ADRB2) small molecule antagonists, cell-based qHTS assay (AID 1963592); note: nearly all actives have a fitted effect of over 50% in size; note: potency is the fitted concentration of half-maximal effect
# Settings: CHO-ADRB2 cells, isoproterenol-stimulated cAMP HTRF ratio, 0.5 h; series mostly up to 92.4 µM
# In short: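 Assay format: CHO-ADRB2 cells, 18-20hr seeding at 37C/5% CO2, then compound plus 1nM isoproterenol agonist mix for 0.5hr RT. Homogeneous time-resolved fluorescence cAMP detection after 1hr, expressed as 665/615 nm ratio.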
# Beta-2 adrenergic receptor (Homo sapiens), sequence (P07550 whole entry, looked up): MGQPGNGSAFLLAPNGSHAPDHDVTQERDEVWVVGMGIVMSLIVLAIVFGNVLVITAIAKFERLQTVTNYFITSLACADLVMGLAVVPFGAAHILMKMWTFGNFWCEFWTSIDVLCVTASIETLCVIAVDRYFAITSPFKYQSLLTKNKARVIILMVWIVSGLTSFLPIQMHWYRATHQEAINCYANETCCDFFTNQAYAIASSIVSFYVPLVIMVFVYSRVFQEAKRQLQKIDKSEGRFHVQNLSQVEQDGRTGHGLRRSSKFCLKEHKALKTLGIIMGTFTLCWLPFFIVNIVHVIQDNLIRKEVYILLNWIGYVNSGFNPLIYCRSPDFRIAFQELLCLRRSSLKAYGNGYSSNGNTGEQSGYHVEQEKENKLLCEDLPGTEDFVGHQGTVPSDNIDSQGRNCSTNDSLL
Structure (SMILES),Potency,"activity change, negative = inhibition"
COC(=O)CC(C)CCC=C(C)C (stereo not given),inactive,–
CC(C)n1nc(-c2cc3cc(O)ccc3[nH]2)c2c(N)ncnc21,inactive,–
CNCc1ccc(NC(=O)c2c[nH]c3c2C(=O)CCC3)cc1,inactive,–
CCOC(=O)COc1ccc2c(C)c(CCN(CC)CC)c(=O)oc2c1Cl,inactive,–
Cc1cccc(C)c1NC(=O)CN1CCN(CCCC(c2ccc(F)cc2)c2ccc(F)cc2)CC1,inactive,–
O=C(Nc1cccc([N+](=O)[O-])c1)c1cc2ccccc2cc1O,inactive,–
COc1ccccc1N1CCN(CC(O)COc2cccc3ccccc23)CC1 (stereo not given),2.11 µM (active),–
CC(CN)CC(C)(C)CCN (stereo not given),inactive,–
Cc1cc(NC(=O)C(=O)O)cc(C)c1Oc1ccc(O)c2c1CCC2,inactive,–
OCCCS,inactive,–
Cc1cc(=O)oc2cc(N(C)C)ccc12,inactive,–
CCCCCOc1ccccc1/C(=C\SC)n1ccnc1,inactive,–
CC[C@H]1CC[C@H](NCc2cc3c(cc2OC)[C@H]2C[C@H]2C(=O)N3C)[C@H](c2ccccc2)N1,inactive,–
C=CC(=O)OCC1CC2CC1C1CCC(COC(=O)C=C)C21 (stereo not given),inactive,–
CCc1c(C(=O)NN2CCCCC2)nn(-c2ccc(Cl)cc2Cl)c1-c1ccc(Br)cc1,inactive,–
COC(=O)c1nc(Cl)c(Cl)nc1N,inactive,–

Structure (SMILES),Potency,"activity change, negative = inhibition"
c1cc(OCC2CO2)cc(OCC2CO2)c1 (stereo not given),inactive,–
C=CC(=O)OCCCCCCOC(=O)C=C,inactive,–
CCCCNCCCC,inactive,–
O=C(c1ccc(F)cc1)C1CCN(CCn2c(=S)[nH]c3ccccc3c2=O)CC1,29.8 µM (active),–
Clc1ccc(Cn2c(CN3CCCC3)nc3ccccc32)cc1,inactive,–
CCCCCCCCCCCCCCCCCCCl,–,8.82% [at 8.39 µM]
COC(=O)C1=C(C)NC(C)=C(C(=O)O[C@@H]2CCCN(Cc3ccccc3)C2)[C@@H]1c1cccc([N+](=O)[O-])c1,inactive,–
O=[N+]([O-])c1ccc(O/N=C/c2cc(Br)c(O)c(Br)c2)c([N+](=O)[O-])c1,inactive,–
CCCCCCC(C)OC(=O)COc1nc(F)c(Cl)c(N)c1Cl (stereo not given),inactive,–
COC(=O)C1=C(C)NC(COC(N)=O)=C(C(=O)OC(C)C)C1c1cccc(Cl)c1Cl (stereo not given),inactive,–
c1ccc(Cc2ccccc2)cc1,inactive,–
Oc1c(I)cc(Cl)c2cccnc12,inactive,–
CCN(CC)CCNc1ccc(CO)c2sc3ccccc3c(=O)c12,16.8 µM (active),–
CCOc1ccc(N=Nc2ccc(/C=C/c3ccc(N=Nc4ccc(OCC)cc4)cc3S(=O)(=O)O)c(S(=O)(=O)O)c2)cc1,inactive,–
CN(C)CCCN1c2ccccc2Sc2ccc(C(F)(F)F)cc21,inactive,–
CCCCCC[C@@H](O)C/C=C\CCCCCCCC(=O)O,inactive,–

# Molecular target: Beta-2 adrenergic receptor (Homo sapiens) (UniProt P07550)
# Test: Adrenergic beta2 receptor (ADRB2) small molecule agonists, cell-based qHTS assay (AID 1963593);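 note: CHO cells stably overexpressing human ADRB2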
# Settings: CHO-ADRB2 cells, cAMP HTRF, 30 min; series mostly up to 92.4 µM
# In short: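 CHO cells stably over-expressing ADRB2 were plated overnight at 37C, then dosed with compounds plus a stimulation mix containing 100uM IBMX and 25uM Ro-20-1724 for 0.5hr at room temperature. cAMP was measured by HTRF competition, 1hr.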
row,Structure (SMILES),Potency
1,COC(=O)CC(C)CCC=C(C)C (stereo not given),inactive
2,CC(C)n1nc(-c2cc3cc(O)ccc3[nH]2)c2c(N)ncnc21,inactive
3,Cc1cccc(C)c1NC(=O)CN1CCN(CCCC(c2ccc(F)cc2)c2ccc(F)cc2)CC1,inactive
4,Cc1cc(NC(=O)C(=O)O)cc(C)c1Oc1ccc(O)c2c1CCC2,inactive
5,OCCCS,inactive
6,CCCCCOc1ccccc1/C(=C\SC)n1ccnc1,inactive
7,C=CC(=O)OCC1CC2CC1C1CCC(COC(=O)C=C)C21 (stereo not given),inactive
8,CCCCNCCCC,inactive
9,Clc1ccc(Cn2c(CN3CCCC3)nc3ccccc32)cc1,inactive
10,COC(=O)C1=C(C)NC(C)=C(C(=O)O[C@@H]2CCCN(Cc3ccccc3)C2)[C@@H]1c1cccc([N+](=O)[O-])c1,inactive
11,CCCCCC[C@@H](O)C/C=C\CCCCCCCC(=O)O,inactive
